TIM10 inh: growth inhibitors of TIM10 yeast strain. actives 1.4% (n = 330,000). inhibition, % at 10 µM. S. cerevisiae TIM10 strain growth, BacTiter-Glo luminescence, 24 h. AID 463195;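 active means inhibition of 40% or more at the single tested concentration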;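 further: wild-type TIM10 isogenic control strain grown at permissive 25 °C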
tim23-1 inh: tim23-1 yeast growth inhibition. S. cerevisiae tim23-1 growth, BacTiter-Glo luminescence, 24 h. inhibition, % at 20 µM. actives 1.3% (n = 330,000);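 active means growth inhibition of the mutant yeast at or above 50%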;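 further: temperature-sensitive mutant grown at 25 °C; plate controls were DMSO-treated mutant yeast for no effect and medium wells lacking yeast for full effect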
tim10-1 inh: growth inhibitors of tim10-1 mutant yeast; S. cerevisiae tim10-1 ts strain growth, BacTiter-Glo, 24 h; inhibition, % at 20 µM; AID 463190; actives 2.2% (n = 330,000);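 active means inhibition of at least 40%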;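 further: mutant grown at 25 °C; 0% = DMSO wells with yeast and 100% = wells holding no yeast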
PfHsp90 yeast 2: inhibits growth of yeast expressing Plasmodium falciparum Hsp90. S. cerevisiae expressing PfHsp90, BacTiter-Glo ATP, 48 h; yeast lacking PDR1 and PDR3 efflux regulators. inhibition, % at 9.4 µM. actives 0.32% (n = 310,000);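 active means every replicate shows inhibition above about 80%, whatever the replicate mean, limit read from the data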;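 further: 0% = DMSO neutral controls and 100% = 20 µM radicicol positive controls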
Beta2AR agonist: activates human beta-2 adrenergic receptor causing internalization; AID 504454; Am2.2-beta2AR cells, FAP receptor internalization, flow cytometry; actives 0.43% (n = 340,000); response, % (test concentration not listed);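 active means response above a set limit, near 3 SD of response in nonfluorescent compounds, cut at about 42% in these data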
Target sequence (P07550 whole entry, looked up): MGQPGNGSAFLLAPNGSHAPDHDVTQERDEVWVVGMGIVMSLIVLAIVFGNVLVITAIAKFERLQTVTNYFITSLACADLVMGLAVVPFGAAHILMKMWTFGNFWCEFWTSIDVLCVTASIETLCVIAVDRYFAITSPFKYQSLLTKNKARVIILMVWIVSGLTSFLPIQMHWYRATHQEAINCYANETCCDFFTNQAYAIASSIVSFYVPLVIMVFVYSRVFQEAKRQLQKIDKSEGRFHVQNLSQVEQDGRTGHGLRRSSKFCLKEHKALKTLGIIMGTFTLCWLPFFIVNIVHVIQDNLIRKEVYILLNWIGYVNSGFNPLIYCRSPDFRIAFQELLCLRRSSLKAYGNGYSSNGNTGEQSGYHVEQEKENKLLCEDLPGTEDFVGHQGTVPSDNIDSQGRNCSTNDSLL
tim23-1 confirm: confirmation of tim23-1 mutant yeast growth inhibitors. shares compounds with tim23-1 inh. S. cerevisiae tim23-1 growth, BacTiter-Glo luminescence, 24 h. inhibition, % at 20 µM. actives 83% (n = 4,400);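 active means inhibition above about 39% in either of two replicate wells at 20 µM, limit read from the data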;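 further: temperature-sensitive tim23-1 mutant grown at 25 °C; 0% = DMSO wells with yeast and 100% = medium wells without yeast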
* = called active by the depositor; x = no result shown. Sampled rows, rich in hits. Any-hit rate of the full collection: about 3.8%.

SMILES	TIM10 inh	tim23-1 inh	tim10-1 inh	PfHsp90 yeast 2	Beta2AR agonist	tim23-1 confirm
Cc1ccc(C(=O)NNC(=O)c2ccncc2)cc1[N+](=O)[O-]	6	14	4	1	1	x
Cc1cc(C)c(NC(=O)CS(=O)CC(=O)N2CCN(c3cccc(C)c3C)CC2)c(C)c1 (centres undefined)	-8	90*	4	0	9	7
CC(C)(C)c1nc(SCC(=O)NNC(=O)c2ccccc2)c2ccccc2n1	0	38	35	20	-7	x
O=CN(/C=C1\Sc2ccccc2C1=O)Cc1ccccc1	23	68*	31	-10	8	66*
Cc1cc2oc(C(=O)N(Cc3ccc(N(C)C)cc3)CC3CCCO3)c(C)c2cc1C (centres undefined)	27	33	25	-19	-3	x
C(=N\Nc1nc2ccccc2s1)/c1ccccn1	25	58*	37	x	6	61*
Clc1ccccc1CSc1nnc(-c2ccccn2)n1Cc1ccco1	9	52*	31	-29	11	54*
S=C(NCCSCc1c(Cl)cccc1Cl)Nc1ccccc1	40	50*	35	x	-1	51*
COCCCN(C(=S)Nc1cc(Cl)cc(Cl)c1)C(C)c1ccncc1 (centres undefined)	23	50*	17	3	10	47*
CC(C)CN=Cc1c(O)c([N+](=O)[O-])cc2oc3c(c12)CCCC3	40	66*	37	-12	-58	1
CC(C)(C)C(=O)CN1C(=O)NC(C)(Cc2ccc3c(c2)OCO3)C1=O (centres undefined)	-12	14	16	3	9	x
Cc1ccc(-c2nnc(OCc3nc4ccccc4n3C)c3ccccc23)cc1	28	52*	34	29	-2	50*
Cc1ccc(NC(=O)c2ccccc2)cc1	1	9	-2	x	-3	x
O=c1c(O)c(-c2ccccc2)oc2cc(O)cc(O)c12	-7	58*	-7	17	-3	61*
Cc1cc([N+](=O)[O-])nn1CCCC(=O)N1CCN(c2ccccc2)CC1	6	14	13	1	-18	x
Cc1c(C(=O)OCC(=O)N2CCC(C)CC2)oc2ccccc12	35	54*	21	x	-5	58*
Cc1nc([N+](=O)[O-])c(C(=O)OCc2ccccc2)n1C	8	12	8	x	-6	x
Cc1ccc(-c2csc(=S)n2CC(=O)OCC(=O)NC(C)C(C)C)cc1 (centres undefined)	23	25	26	11	-6	x
CC(OC(=O)Cc1ccc(Cl)cc1)C(=O)NC1CCCCC1C (centres undefined)	4	22	22	-5	-2	x
Cc1ccc(C(=O)NC(=S)Nc2ccccc2C(F)(F)F)cc1C	-14	3	23	-1	4	x
CC(=O)c1cc(CN2CCC(C(=O)Nc3ccc(-n4nc(C)cc4C)cc3)CC2)cs1	9	13	9	40	3	x
Cc1cccc(NC(=O)c2ccc(NS(=O)(=O)c3cccc4cccnc34)cc2)c1	x	x	x	-11	16	x
O=C(/C=C/c1ccc(Cl)cc1)c1ccc([N+](=O)[O-])o1	34	60*	-2	x	19	10
Cc1cccc(N(CC(=O)NCCc2ccccc2)C(=O)c2csnn2)c1	-8	14	24	-5	1	x
COc1cc(CN2CCN(C(=O)c3ccc(-c4ccccc4)cc3)CC2)cc(OC)c1OC	16	30	20	0	-4	x
SMILES	TIM10 inh	tim23-1 inh	tim10-1 inh	PfHsp90 yeast 2	Beta2AR agonist	tim23-1 confirm
O=C1S/C(=C\c2ccc(N3CCOCC3)o2)C(=O)N1Cc1ccc(F)cc1	19	17	33	13	-96	x
CCc1ccc2nc(SCC(=O)Nc3nnc(C)s3)c(C)cc2c1	-13	58*	8	7	-14	13
Nc1ccc(O)c2c1C(=O)c1ccccc1C2=O	1	53*	13	-32	0	55*
Cc1ccc2c(c1)S(=O)(=O)N(C)C(c1ccccc1)=C2	x	x	x	-2	-2	x
COc1ccc(-c2csc(Nc3cc(C)ccn3)n2)cc1OC	18	94*	25	-20	17	31
Cc1noc(C)c1C(=O)Nc1nnc(-c2ccccc2)s1	-12	9	4	-4	-2	x
Cc1nc2ccc(Cl)cc2c(-c2ccccc2F)c1CC(=O)O	3	10	-9	-7	6	x
